Measurements taken from PubChem BioAssay (EPA / NIEHS).
Calls of active or inactive are those of the source. Rule for the calls: active = hit-call score of the fitted dose curve at least 0.9, where 1 is the maximum; inactive = score below 0.9.

Assays:
[1] = read-out: Tumor necrosis factor receptor superfamily member 6 (Homo sapiens) (UniProt P25445); assay: LTEA_HepaRG_FAS: Life Technologies and Expression Analysis (LTEA) Assay for Fas cell surface death receptor (FAS) using HepaRG (AID 2283447); settings: mRNA level, 48 h; actives raise or lower the signal
Outline: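 Differentiated human HepaRG cells, pre-cultured 48 h, were exposed in duplicate for 48 h to 8-point half-log concentrations (top 100 uM, 0.5% DMSO) in serum-free induction medium; FAS mRNA measured by qRT-PCR, normalized to ACTB/GAPDH/POLR2A, bidirectional fit versus DMSO.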

[2] = read-out: Fatty acid synthase (Homo sapiens) (UniProt P49327); assay: LTEA_HepaRG_FASN: Life Technologies and Expression Analysis (LTEA) Assay for Fatty Acid Synthase (FASN) using HepaRG (AID 2283448); settings: mRNA level, 48 h; actives raise or lower the signal
Outline: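 HepaRG, 48 h exposure, 8-pt half-log series top 100 uM, 0.5% DMSO vehicle, duplicates. Readout: FASN transcript by Fluidigm qRT-PCR; housekeeping-normalized; bidirectional curve fit vs DMSO baseline.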

[3] = read-out: Cyclin D2 (CCND2), CCND2 (gene 894); assay: LTEA_HepaRG_CCND2: Life Technologies and Expression Analysis (LTEA) Assay for Cyclin D2 (CCND2) using HepaRG (AID 2283449); settings: mRNA level, 48 h; actives raise or lower the signal;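 note: CCND2 transcript measured by TaqMan qRT-PCR and normalised to three housekeeping genes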
Outline: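 In this HepaRG study, an eight-point concentration series (max 100 uM, 0.5% DMSO) is applied for 48 h. CCND2 mRNA change is derived by qRT-PCR normalised to ACTB, GAPDH and POLR2A.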

[4] = read-out: Cyclin Dependent Kinase Inhibitor 1A (CDKN1A), CDKN1A (gene 1026); assay: LTEA_HepaRG_CDKN1A: Life Technologies and Expression Analysis (LTEA) Assay for Cyclin Dependent Kinase Inhibitor 1A (CDKN1A) using HepaRG (AID 2283450); settings: mRNA level, 48 h; actives raise or lower the signal
Outline: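 Read-out is CDKN1A mRNA by TaqMan qRT-PCR, normalized to three housekeeping genes and fitted in both directions against the DMSO baseline. Human HepaRG cells were treated 48 h with test chemicals up to 100 uM in half-log steps, 0.5% DMSO.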

[5] = read-out: Cyclin D1 (CCND1), CCND1 (gene 595); assay: LTEA_HepaRG_CCND1: Life Technologies and Expression Analysis (LTEA) Assay for Cyclin D1 (CCND1) using HepaRG (AID 2283451); settings: mRNA level, 48 h; actives raise or lower the signal;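 for AC50: TaqMan qRT-PCR transcript level normalised to ACTB GAPDH and POLR2A housekeeping genes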
Outline: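 HepaRG plated 48 h, medium switched to serum-free induction medium, chemicals added in duplicate (top 100 uM, half-log steps, 0.5% DMSO) for 48 h, cells lysed, RNA measured by TaqMan qRT-PCR.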

[6] = read-out: catalase (CAT), CAT (gene 847); assay: LTEA_HepaRG_CAT: Life Technologies and Expression Analysis (LTEA) Assay for catalase (CAT) using HepaRG (AID 2283452); settings: mRNA level, 48 h; actives raise or lower the signal;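 for AC50: TaqMan qRT-PCR signal normalized to ACTB GAPDH and POLR2A housekeeping genes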
Outline: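 Differentiated HepaRG cells in serum-free induction medium were dosed 48 h in duplicate, eight half-log concentrations from 100 uM in 0.5% DMSO. Transcript measured by TaqMan qRT-PCR, normalised to ACTB/GAPDH/POLR2A, fitted bidirectionally against DMSO.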

[7] = read-out: flavin-containing dimethylaniline monooxygenases 3 (FMO3), FMO3 (gene 2328); assay: LTEA_HepaRG_FMO3: Life Technologies and Expression Analysis (LTEA) Assay for flavin-containing dimethylaniline monooxygenases 3 (FMO3) using HepaRG (AID 2283453); settings: mRNA level, 48 h; actives raise or lower the signal;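 for AC50: FMO3 transcript by TaqMan qRT-PCR normalized to ACTB GAPDH and POLR2A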
Outline: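 Eight-point concentration-response in serum-free HepaRG cultures (top 100 uM, 0.5% DMSO, 48 h). Read-out: FMO3 mRNA level normalized to three endogenous control genes, fitted bidirectionally versus vehicle.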

[8] = read-out: Cytochrome P450 (CYP1A1), CYP1A1 (gene 1543); assay: LTEA_HepaRG_CYP1A1: Life Technologies and Expression Analysis (LTEA) Assay for Cytochrome P450 (CYP1A1) using HepaRG (AID 2283454); settings: mRNA level, 48 h; actives raise or lower the signal
Outline: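 HepaRG, 48 h post-plating switched to serum-free induction medium; 8-pt conc-response (top 100 uM, half-log, 0.5% DMSO), duplicates, 48 h. Lysis in RLT, TaqMan qRT-PCR for CYP1A1; gain or loss vs DMSO.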

[9] = read-out: CFLAR gene, CFLAR (gene 8837); assay: LTEA_HepaRG_CFLAR: Life Technologies and Expression Analysis (LTEA) Assay for CFLAR gene using HepaRG (AID 2283455); settings: mRNA level, 48 h; actives raise or lower the signal
Outline: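 Gain- or loss-of-signal changes in CFLAR transcript were fitted bidirectionally relative to 0.5% DMSO. Cells (HepaRG, duplicate wells) were dosed for 48 h across eight half-log concentrations topping at 100 uM; quantitation by TaqMan qRT-PCR.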

[10] = read-out: Forkhead box O1 (FOXO1), FOXO1 (gene 2308); assay: LTEA_HepaRG_FOXO1: Life Technologies and Expression Analysis (LTEA) Assay for Forkhead box O1 (FOXO1) using HepaRG (AID 2283456); settings: mRNA level, 48 h; actives raise or lower the signal
Outline: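 Using one lot of HepaRG hepatic cells kept in 0.5% DMSO, the team applied test chemicals in duplicate, half-log dilutions from 100 uM, for 48 h. Expression, normalised to ACTB/GAPDH/POLR2A, was compared with vehicle in either direction.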

[11] = read-out: growth arrest and DNA damage 45 (GADD45A), GADD45A (gene 1647); assay: LTEA_HepaRG_GADD45A: Life Technologies and Expression Analysis (LTEA) Assay for growth arrest and DNA damage 45 (GADD45A) using HepaRG (AID 2283458); settings: mRNA level, 48 h; actives raise or lower the signal
Outline: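 HepaRG, 48 h exposure, 8 conc. (top 100 uM, half-log steps), 0.5% DMSO vehicle, duplicates. Read-out: qRT-PCR mRNA level, housekeeping-normalized (ACTB/GAPDH/POLR2A). Curves fit bidirectionally vs DMSO baseline.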

[12] = read-out: Forkhead box O3 (FOXO3), FOXO3 (gene 2309); assay: LTEA_HepaRG_FOXO3: Life Technologies and Expression Analysis (LTEA) Assay for Forkhead box O3 (FOXO3) using HepaRG (AID 2283459); settings: mRNA level, 48 h; actives raise or lower the signal
Outline: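 Gene-expression endpoint: FOXO3 transcript level by qRT-PCR in HepaRG cultures treated 48 h with chemicals up to 100 uM (half-log, 0.5% DMSO vehicle).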

[13] = read-out: ABC Transporter (ABCB1), ABCB1 (gene 5243); assay: LTEA_HepaRG_ABCB1: Life Technologies and Expression Analysis (LTEA) Assay for ABC Transporter (ABCB1) using HepaRG (AID 2283460); settings: mRNA level, 48 h; actives raise or lower the signal
Outline: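 Human liver HepaRG line treated 48 h with up to 100 uM compound (eight half-log points, 0.5% DMSO); ABCB1 mRNA change fitted bidirectionally against DMSO controls.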

[14] = read-out: ABC Transporter (ABCC3), ABCC3 (gene 8714); assay: LTEA_HepaRG_ABCC3: Life Technologies and Expression Analysis (LTEA) Assay for ABC Transporter (ABCC3) using HepaRG (AID 2283462); settings: mRNA level, 48 h; actives raise or lower the signal
Outline: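 Human HepaRG, 48 h dosing, 8-pt half-log series from 100 uM, 0.5% DMSO vehicle, duplicates. ABCC3 mRNA by TaqMan qRT-PCR, housekeeping-normalized; bidirectional curve fit vs DMSO.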

[15] = read-out: ABC Transporter (ABCB11), ABCB11 (gene 8647); assay: LTEA_HepaRG_ABCB11: Life Technologies and Expression Analysis (LTEA) Assay for ABC Transporter (ABCB11) using HepaRG (AID 2283463); settings: mRNA level, 48 h; actives raise or lower the signal
Outline: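 Using HepaRG cultures held in 0.5% DMSO, chemicals were tested at half-log dilutions from 100 uM for 48 h. Induction or suppression of ABCB11 mRNA, normalized to ACTB, GAPDH and POLR2A, was fitted bidirectionally against vehicle.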

[16] = read-out: ABC Transporter (ABCC2), ABCC2 (gene 1244); assay: LTEA_HepaRG_ABCC2: Life Technologies and Expression Analysis (LTEA) Assay for ABC Transporter (ABCC2) using HepaRG (AID 2283464); settings: mRNA level, 48 h; actives raise or lower the signal
Outline: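 HepaRG, 48 h post-plating; serum-free induction medium; cpd 8-pt, 100 uM top, half-log, 0.5% DMSO, duplicate, 48 h. Readout: ABCC2 mRNA by qRT-PCR, norm. ACTB/GAPDH/POLR2A. Bidirectional fit vs DMSO baseline.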

[17] = read-out: Broad substrate specificity ATP-binding cassette transporter ABCG2 (Homo sapiens) (UniProt Q9UNQ0); assay: LTEA_HepaRG_ABCG2: Life Technologies and Expression Analysis (LTEA) Assay for ABC Transporter (ABCG2) using HepaRG (AID 2283465); settings: mRNA level, 48 h; actives raise or lower the signal
Outline: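 Gene expression of ABCG2 in HepaRG liver cells is quantified by qRT-PCR following 48 h exposure across an eight-point series topping at 100 uM. Values come from bidirectional fitting relative to DMSO vehicle.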

[18] = read-out: ATP-citrate lyase (ACLY), ACLY (gene 47); assay: LTEA_HepaRG_ACLY: Life Technologies and Expression Analysis (LTEA) Assay for ATP-citrate lyase (ACLY) using HepaRG (AID 2283466); settings: mRNA level, 48 h; actives raise or lower the signal
Outline: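 ACLY expression changes in human HepaRG liver cells are quantified by qRT-PCR after 48 h exposure to test chemicals (maximum 100 uM, half-log steps). Values are fitted in both directions relative to 0.5% DMSO vehicle.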

[19] = read-out: growth arrest and DNA damage 45 (GADD45B), GADD45B (gene 4616); assay: LTEA_HepaRG_GADD45B: Life Technologies and Expression Analysis (LTEA) Assay for growth arrest and DNA damage 45 (GADD45B) using HepaRG (AID 2283461); settings: mRNA level, 48 h; actives raise or lower the signal
Outline: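 HepaRG, ~100,000 cells/well, 48 h plating; serum-free induction medium; cpd 100 uM top, half-log x8, 0.5% DMSO, duplicate, 48 h; lysis in RLT, RNA isolation, qRT-PCR; norm ACTB/GAPDH/POLR2A; bidirectional fit vs DMSO.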

[20] = CEETOX_H295R_TESTO: CeeTox H295R High-throughput Steroidogenesis Assay for Testosterone (TESTO) (AID 2283457); settings: actives raise or lower the signal
Outline: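 H295R, passage ≤10, 48 h dosing; media extracted with MTBE → HPLC-MS/MS for testosterone; 7-pt standard curve sets LLOQ/ULOQ; bidirectional fit vs DMSO; MTT viability same wells.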

Measured: AC50

Fatty acid synthase (Homo sapiens), sequence (P49327 whole entry, looked up): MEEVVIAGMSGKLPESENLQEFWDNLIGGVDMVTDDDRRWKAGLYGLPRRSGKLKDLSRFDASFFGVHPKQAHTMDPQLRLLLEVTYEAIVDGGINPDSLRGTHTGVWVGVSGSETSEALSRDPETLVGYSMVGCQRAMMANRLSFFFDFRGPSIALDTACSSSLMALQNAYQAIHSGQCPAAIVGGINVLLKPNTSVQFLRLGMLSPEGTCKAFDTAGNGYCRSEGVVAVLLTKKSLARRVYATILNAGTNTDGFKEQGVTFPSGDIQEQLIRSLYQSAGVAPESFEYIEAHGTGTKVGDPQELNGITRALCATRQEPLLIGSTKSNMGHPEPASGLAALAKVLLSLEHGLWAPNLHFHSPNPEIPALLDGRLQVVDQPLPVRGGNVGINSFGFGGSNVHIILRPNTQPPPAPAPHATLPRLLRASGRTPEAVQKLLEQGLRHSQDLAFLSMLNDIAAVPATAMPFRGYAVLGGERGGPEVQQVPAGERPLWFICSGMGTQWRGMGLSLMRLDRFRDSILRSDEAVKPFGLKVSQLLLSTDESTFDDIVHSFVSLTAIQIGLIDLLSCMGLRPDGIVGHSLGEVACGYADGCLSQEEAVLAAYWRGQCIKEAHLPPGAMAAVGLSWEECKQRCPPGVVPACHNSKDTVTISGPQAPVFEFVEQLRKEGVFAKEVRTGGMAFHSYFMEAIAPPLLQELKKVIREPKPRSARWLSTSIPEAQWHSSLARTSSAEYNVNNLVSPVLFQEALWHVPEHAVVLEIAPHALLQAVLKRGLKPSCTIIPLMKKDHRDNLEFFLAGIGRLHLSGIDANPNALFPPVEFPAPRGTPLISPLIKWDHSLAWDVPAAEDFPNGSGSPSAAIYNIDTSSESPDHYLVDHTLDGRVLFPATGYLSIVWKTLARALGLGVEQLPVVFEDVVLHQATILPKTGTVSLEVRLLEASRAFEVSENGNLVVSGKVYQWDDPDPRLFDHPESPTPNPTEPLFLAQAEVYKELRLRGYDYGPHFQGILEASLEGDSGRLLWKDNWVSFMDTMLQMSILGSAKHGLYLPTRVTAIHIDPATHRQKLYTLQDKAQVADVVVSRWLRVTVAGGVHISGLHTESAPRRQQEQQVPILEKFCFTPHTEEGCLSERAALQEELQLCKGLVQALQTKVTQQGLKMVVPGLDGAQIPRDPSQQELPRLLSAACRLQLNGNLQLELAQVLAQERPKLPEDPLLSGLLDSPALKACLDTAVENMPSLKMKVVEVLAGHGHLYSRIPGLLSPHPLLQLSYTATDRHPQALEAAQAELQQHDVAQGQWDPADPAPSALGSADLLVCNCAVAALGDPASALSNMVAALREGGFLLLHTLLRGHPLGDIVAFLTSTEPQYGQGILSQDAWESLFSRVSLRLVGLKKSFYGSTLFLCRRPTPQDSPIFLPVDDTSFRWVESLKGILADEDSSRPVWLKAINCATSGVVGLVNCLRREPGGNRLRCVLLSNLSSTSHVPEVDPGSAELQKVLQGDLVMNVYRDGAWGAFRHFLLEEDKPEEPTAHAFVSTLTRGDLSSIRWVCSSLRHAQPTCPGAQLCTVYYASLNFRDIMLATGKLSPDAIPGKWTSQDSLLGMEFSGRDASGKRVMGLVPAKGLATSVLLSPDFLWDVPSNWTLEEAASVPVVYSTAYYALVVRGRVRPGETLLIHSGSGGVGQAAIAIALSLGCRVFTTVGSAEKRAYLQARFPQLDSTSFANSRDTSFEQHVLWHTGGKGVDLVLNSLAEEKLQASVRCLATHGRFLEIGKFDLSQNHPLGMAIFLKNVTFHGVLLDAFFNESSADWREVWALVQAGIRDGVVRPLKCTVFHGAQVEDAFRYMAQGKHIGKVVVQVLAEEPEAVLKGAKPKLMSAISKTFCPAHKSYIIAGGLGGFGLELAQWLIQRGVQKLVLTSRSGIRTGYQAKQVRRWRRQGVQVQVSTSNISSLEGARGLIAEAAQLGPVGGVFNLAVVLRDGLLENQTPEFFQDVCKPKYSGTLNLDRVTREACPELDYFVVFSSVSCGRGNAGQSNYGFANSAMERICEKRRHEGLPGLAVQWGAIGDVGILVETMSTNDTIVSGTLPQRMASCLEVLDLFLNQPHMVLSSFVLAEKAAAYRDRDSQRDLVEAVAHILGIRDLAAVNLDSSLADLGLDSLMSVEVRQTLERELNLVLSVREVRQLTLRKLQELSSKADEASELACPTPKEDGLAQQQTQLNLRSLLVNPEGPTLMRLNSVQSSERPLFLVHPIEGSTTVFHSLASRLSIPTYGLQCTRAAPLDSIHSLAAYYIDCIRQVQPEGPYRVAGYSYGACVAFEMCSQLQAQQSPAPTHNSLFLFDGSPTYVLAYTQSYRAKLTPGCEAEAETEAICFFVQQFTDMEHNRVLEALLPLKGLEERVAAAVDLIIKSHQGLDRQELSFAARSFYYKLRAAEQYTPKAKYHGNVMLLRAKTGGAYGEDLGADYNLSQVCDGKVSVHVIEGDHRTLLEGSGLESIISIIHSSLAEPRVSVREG
Broad substrate specificity ATP-binding cassette transporter ABCG2 (Homo sapiens), sequence (Q9UNQ0 whole entry, looked up): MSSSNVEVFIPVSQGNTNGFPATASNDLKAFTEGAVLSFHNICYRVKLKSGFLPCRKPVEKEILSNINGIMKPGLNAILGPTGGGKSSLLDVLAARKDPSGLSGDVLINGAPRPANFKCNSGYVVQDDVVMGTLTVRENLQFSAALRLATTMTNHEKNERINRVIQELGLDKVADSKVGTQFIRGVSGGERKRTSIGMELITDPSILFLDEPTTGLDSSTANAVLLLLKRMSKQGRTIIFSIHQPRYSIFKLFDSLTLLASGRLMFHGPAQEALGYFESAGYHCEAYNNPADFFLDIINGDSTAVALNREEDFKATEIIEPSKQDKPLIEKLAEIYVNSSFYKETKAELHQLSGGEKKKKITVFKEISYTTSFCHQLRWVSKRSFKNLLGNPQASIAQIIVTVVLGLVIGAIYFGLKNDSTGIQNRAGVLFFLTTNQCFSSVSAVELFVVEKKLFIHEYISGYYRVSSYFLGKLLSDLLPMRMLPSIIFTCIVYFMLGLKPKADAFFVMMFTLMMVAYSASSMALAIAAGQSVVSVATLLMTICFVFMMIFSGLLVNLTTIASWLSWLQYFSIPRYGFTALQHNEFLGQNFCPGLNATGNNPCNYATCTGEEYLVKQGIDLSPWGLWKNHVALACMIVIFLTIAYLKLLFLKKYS

C=C(C)[C@H]1Cc2c(ccc3c2O[C@@H]2COc4cc(OC)c(OC)cc4[C@@H]2C3=O)O1
inactive: [3] | [9] | [12] | [14] | [18]
active: [1] 13.1 µM | [2] 20.8 µM | [4] 1.41 µM | [5] 22.8 µM | [6] 1.75 µM | [7] 5.89 µM | [8] 2.44 µM | [10] 11.7 µM | [11] 6.57 µM | [13] 18.6 µM | [15] 7.9 µM | [16] 15.2 µM | [17] 1.18 µM

CCOP(=S)(OCC)Oc1ccc2c(C)c(Cl)c(=O)oc2c1
active: [7] 81.1 µM | [8] 6.37 µM | [13] 12.9 µM | [17] 13.3 µM
not listed: [20]
inactive: all other assays above

CCCSP(=O)(OCC)SCCC
active: [8] 40.8 µM | [16] 20.3 µM
inactive: all other assays above

CC(C1CC1)C(O)(Cn1cncn1)c1ccc(Cl)cc1 (stereo not drawn)
active: [7] 77.7 µM | [8] 17 µM | [13] 13.1 µM | [18] 31.7 µM
not listed: [20]
inactive: all other assays above

CCCOc1nn(C(=O)NS(=O)(=O)c2ccccc2C(=O)OC)c(=O)n1C
active: [3] 67.7 µM
not listed: [20]
inactive: all other assays above

CCOP(=S)(OCC)OC(Cl)C(Cl)(Cl)Cl (stereo not drawn)
active: [8] 74.3 µM
not listed: [19] | [20]
inactive: all other assays above
